Publication PMC7862700, “An all-to-all approach to the identification of sequence-specific readers for epigenetic DNA modifications on cytosine”

Experiments:
Assay in all cases: DAPPL (digital affinity profiling via proximity ligation, sequencing); 10 mM Tris-HCl pH 7.5, 50 mM NaCl, 1 mM DTT, 4% glycerol, room temperature, 30 min; GST-TFs on glutathione beads, 16-mer random dsDNA library, 0.1% formaldehyde crosslink after washing; high values mean tight binding
[1] = molecular target: T1, FEV (Homo sapiens, UniProt Q99581 1-238); conditions: protein: recombinant; tags: N-terminal GST; dsDNA, one strand shown
T1 sequence: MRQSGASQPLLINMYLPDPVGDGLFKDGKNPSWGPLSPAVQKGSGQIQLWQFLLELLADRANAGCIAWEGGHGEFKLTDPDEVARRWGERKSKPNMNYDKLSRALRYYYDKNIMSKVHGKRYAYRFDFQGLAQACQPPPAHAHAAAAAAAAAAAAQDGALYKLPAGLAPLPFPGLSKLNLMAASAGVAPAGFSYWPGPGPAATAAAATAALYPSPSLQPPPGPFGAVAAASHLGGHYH
In short: (§1)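 Sequencing on an Illumina NextSeq500 followed washing, crosslinking with 0.1% formaldehyde, proximity ligation (BsaI/T4 ligase, 1 h, 37 °C) and PCR amplification of pools that had been incubated for 30 min at room temperature with 200 nmole of a random double-stranded 16-mer DNA library in Tris/NaCl/DTT/glycerol buffer. Each pool held DNA-barcoded human transcription factors, expressed in yeast as GST fusions and captured on glutathione beads, plus a tag-only sample. Binding signal is a hexamer's read frequency for a factor divided by its frequency in the tag-only sample.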

[2] = molecular target: ETV5 (Homo sapiens, UniProt P41161 1-510); conditions: protein: recombinant; tags: N-terminal GST; dsDNA, one strand shown
Chain of ETV5 (P41161 whole entry): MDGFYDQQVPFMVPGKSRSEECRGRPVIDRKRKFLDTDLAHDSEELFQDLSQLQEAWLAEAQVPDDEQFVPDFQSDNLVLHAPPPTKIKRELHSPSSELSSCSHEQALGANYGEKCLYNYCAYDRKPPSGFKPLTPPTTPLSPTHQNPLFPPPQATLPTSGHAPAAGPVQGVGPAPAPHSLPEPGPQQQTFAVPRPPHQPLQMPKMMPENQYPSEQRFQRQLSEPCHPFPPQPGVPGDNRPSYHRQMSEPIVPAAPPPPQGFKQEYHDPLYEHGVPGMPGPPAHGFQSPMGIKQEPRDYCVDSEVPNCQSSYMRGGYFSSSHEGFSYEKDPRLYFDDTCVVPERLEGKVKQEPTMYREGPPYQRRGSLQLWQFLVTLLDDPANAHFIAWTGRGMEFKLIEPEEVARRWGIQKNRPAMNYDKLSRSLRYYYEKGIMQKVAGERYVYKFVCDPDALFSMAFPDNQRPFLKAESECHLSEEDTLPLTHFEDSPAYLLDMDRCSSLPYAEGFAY
In short: as §1

[3] = molecular target: HSF1 (Homo sapiens, UniProt Q00613 1-529); conditions: protein: recombinant; tags: N-terminal GST; chain copies: 3; dsDNA, one strand shown
Chain of HSF1 (Q00613 whole entry): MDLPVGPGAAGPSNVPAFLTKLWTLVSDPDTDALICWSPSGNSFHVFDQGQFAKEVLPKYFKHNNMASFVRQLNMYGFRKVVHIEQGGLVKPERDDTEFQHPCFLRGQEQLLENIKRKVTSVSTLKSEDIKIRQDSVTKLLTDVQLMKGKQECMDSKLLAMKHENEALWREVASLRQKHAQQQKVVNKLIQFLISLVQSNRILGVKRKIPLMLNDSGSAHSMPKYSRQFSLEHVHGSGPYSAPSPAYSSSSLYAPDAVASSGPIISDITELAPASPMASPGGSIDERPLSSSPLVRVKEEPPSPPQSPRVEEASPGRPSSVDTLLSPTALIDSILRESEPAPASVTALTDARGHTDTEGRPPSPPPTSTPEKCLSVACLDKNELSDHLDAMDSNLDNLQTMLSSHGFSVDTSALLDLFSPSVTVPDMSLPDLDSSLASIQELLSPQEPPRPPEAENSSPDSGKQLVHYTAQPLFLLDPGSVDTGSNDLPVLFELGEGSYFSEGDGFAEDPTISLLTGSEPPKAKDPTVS
In short: as §1

[4] = molecular target: ELF4 (Homo sapiens, UniProt Q99607 1-663); conditions: protein: recombinant; tags: N-terminal GST; dsDNA, one strand shown
Chain of ELF4 (Q99607 whole entry): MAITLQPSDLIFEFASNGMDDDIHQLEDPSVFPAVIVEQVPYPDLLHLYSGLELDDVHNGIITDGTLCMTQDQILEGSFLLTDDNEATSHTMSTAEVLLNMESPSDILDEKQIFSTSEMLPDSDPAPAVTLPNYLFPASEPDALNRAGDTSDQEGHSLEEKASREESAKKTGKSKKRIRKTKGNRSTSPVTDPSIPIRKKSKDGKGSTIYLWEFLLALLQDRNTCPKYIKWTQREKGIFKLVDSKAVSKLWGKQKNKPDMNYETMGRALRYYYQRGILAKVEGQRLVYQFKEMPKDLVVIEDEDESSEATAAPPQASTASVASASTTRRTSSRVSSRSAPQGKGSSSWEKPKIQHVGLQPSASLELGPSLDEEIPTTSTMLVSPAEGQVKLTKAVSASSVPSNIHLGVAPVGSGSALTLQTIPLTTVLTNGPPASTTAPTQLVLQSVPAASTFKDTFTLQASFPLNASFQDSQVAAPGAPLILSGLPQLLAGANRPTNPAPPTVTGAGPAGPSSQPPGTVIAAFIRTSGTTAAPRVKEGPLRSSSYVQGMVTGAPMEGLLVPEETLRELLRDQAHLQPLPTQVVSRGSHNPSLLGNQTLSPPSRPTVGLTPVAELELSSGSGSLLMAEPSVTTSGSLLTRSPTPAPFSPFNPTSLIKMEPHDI
In short: as §1

[5] = molecular target: T2, ELK4 (Homo sapiens, UniProt P28324-2 1-405); conditions: protein: recombinant; tags: N-terminal GST; dsDNA, one strand shown
T2 sequence: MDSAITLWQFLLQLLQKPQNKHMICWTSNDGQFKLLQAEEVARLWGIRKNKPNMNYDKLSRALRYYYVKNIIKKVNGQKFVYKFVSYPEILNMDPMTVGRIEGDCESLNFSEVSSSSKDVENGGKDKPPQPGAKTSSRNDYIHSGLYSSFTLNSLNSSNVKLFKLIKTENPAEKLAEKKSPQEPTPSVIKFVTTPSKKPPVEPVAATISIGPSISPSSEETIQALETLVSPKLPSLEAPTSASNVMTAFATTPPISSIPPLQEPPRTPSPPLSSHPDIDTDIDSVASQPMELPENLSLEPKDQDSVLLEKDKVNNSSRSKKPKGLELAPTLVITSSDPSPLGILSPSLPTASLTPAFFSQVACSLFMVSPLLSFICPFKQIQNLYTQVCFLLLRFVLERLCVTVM
In short: as §1

[6] = molecular target: T3, ETV2 (Homo sapiens, UniProt O00321 1-342); conditions: protein: recombinant; tags: N-terminal GST; dsDNA, one strand shown
T3 sequence: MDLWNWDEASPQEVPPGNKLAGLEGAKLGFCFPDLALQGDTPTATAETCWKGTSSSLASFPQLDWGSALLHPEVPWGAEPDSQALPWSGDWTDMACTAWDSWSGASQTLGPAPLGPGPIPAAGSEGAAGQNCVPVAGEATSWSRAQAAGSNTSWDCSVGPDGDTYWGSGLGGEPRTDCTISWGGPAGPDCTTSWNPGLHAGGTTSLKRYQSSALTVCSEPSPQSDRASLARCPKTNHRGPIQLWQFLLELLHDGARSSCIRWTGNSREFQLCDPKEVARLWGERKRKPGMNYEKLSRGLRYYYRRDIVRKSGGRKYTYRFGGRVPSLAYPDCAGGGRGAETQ
In short: as §1

[7] = molecular target: T4, ELF3 (Homo sapiens, UniProt P78545 1-371); conditions: protein: recombinant; tags: N-terminal GST; dsDNA, one strand shown
T4 sequence: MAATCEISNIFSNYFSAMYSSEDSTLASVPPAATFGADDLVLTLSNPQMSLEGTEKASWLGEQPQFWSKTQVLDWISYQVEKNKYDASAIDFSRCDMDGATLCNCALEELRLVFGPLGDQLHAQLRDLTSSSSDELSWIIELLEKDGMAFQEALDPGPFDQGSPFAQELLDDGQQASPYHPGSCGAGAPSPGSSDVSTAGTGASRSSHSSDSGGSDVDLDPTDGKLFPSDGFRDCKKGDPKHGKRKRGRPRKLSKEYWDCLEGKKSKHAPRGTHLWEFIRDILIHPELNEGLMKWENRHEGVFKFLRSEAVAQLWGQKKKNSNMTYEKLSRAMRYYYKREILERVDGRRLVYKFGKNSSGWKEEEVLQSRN
In short: as §1

[8] = molecular target: ETV1 (Homo sapiens, UniProt P50549 1-477); conditions: protein: recombinant; tags: N-terminal GST; dsDNA, one strand shown
Chain of ETV1 (P50549 whole entry): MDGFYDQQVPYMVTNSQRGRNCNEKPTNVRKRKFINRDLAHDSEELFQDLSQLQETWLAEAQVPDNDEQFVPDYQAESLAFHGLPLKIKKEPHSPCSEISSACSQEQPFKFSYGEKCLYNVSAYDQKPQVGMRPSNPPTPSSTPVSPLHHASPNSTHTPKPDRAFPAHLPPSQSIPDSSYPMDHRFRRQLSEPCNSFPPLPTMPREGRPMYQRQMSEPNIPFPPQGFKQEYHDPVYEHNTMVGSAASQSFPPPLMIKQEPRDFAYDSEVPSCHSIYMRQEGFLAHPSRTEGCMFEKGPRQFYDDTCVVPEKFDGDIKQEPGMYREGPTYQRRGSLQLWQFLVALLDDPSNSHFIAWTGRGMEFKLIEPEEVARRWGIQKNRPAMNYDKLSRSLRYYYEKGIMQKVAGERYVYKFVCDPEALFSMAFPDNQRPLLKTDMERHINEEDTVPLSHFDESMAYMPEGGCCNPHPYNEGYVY
In short: as §1

[9] = molecular target: T5, ETV3L (Homo sapiens, UniProt Q6ZN32 1-361); conditions: protein: recombinant; tags: N-terminal GST; dsDNA, one strand shown
T5 sequence: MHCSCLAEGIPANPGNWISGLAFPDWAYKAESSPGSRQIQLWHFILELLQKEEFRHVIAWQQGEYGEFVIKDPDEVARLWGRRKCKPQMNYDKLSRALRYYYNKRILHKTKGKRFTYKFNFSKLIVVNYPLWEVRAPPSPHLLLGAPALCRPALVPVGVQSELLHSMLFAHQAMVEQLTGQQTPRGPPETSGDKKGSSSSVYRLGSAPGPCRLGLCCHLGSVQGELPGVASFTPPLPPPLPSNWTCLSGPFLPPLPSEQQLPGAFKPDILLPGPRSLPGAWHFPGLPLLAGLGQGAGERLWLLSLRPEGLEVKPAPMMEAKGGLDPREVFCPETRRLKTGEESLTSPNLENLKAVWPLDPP
In short: as §1

[10] = molecular target: T6, ETS2 (Homo sapiens, UniProt P15036 1-469); conditions: protein: recombinant; tags: N-terminal GST; dsDNA, one strand shown
T6 sequence: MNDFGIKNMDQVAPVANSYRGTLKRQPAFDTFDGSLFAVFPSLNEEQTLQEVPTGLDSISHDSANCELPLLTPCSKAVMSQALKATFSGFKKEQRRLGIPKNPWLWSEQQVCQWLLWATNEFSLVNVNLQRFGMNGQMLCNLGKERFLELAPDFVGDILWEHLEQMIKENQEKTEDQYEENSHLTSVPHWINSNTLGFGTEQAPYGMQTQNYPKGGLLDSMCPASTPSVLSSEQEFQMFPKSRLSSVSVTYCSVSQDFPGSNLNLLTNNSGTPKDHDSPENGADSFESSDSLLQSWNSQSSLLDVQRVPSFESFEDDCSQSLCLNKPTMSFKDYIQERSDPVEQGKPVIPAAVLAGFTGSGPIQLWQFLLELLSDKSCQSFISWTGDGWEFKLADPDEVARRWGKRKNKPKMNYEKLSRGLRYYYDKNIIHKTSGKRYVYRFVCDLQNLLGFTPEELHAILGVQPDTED
In short: as §1

[11] = molecular target: T7, ELF5 (Homo sapiens, UniProt Q9UKW6-2 1-255); conditions: protein: recombinant; tags: N-terminal GST; dsDNA, one strand shown
T7 sequence: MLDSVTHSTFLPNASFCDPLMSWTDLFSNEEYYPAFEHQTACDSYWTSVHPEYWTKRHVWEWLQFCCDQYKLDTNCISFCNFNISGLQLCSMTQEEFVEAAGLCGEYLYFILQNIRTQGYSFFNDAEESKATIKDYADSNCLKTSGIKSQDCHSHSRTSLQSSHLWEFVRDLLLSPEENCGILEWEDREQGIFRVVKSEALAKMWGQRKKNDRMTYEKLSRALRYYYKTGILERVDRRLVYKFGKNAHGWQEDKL
In short: as §1

[12] = molecular target: ETV6 (Homo sapiens, UniProt P41212 1-452); conditions: protein: recombinant; tags: N-terminal GST; dsDNA, one strand shown
Chain of ETV6 (P41212 whole entry): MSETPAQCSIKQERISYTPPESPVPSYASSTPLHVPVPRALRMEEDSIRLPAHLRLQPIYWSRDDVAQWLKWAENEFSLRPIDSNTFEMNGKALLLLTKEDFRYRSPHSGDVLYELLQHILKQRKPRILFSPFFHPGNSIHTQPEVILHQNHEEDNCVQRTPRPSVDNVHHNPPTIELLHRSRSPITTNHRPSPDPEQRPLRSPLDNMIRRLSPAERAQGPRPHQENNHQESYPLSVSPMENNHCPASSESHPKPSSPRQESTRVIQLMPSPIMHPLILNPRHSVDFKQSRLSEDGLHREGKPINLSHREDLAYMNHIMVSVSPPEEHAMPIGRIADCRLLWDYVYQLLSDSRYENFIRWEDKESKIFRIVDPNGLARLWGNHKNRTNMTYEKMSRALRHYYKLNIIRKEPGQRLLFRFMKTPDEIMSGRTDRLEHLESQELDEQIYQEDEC
In short: as §1

[13] = molecular target: T8, ERF (Homo sapiens, UniProt P50548 1-548); conditions: protein: recombinant; tags: N-terminal GST; dsDNA, one strand shown
T8 sequence: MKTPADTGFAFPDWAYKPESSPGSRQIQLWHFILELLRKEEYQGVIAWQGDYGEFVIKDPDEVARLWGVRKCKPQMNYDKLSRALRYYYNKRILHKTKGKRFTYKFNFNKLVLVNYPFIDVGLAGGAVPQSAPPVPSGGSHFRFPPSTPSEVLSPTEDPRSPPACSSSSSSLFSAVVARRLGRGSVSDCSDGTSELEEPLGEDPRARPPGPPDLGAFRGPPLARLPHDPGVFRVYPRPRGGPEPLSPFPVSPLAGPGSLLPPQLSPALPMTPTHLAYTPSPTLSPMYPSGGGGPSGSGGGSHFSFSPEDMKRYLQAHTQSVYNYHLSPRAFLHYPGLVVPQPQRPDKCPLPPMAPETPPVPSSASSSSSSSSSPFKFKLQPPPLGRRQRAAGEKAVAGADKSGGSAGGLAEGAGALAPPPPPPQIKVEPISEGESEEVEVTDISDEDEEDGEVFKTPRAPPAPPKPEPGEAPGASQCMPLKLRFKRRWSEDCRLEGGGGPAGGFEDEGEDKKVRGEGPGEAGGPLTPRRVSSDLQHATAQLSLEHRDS
In short: as §1

[14] = molecular target: T9, SPDEF (Homo sapiens, UniProt O95238 1-335); conditions: protein: recombinant; tags: N-terminal GST; dsDNA, one strand shown
T9 sequence: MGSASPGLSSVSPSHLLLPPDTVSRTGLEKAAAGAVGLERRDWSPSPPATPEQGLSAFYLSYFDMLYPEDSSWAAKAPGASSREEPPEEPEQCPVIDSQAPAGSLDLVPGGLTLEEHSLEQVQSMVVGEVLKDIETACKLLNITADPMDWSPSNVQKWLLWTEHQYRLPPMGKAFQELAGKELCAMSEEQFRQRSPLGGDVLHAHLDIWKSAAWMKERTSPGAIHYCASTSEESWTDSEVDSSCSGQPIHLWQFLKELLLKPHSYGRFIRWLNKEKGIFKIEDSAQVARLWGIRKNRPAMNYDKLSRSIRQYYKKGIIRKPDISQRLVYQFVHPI
In short: as §1

[15] = molecular target: T10, ETV7 (Homo sapiens, UniProt Q9Y603 1-341); conditions: protein: recombinant; tags: N-terminal GST; dsDNA, one strand shown
T10 sequence: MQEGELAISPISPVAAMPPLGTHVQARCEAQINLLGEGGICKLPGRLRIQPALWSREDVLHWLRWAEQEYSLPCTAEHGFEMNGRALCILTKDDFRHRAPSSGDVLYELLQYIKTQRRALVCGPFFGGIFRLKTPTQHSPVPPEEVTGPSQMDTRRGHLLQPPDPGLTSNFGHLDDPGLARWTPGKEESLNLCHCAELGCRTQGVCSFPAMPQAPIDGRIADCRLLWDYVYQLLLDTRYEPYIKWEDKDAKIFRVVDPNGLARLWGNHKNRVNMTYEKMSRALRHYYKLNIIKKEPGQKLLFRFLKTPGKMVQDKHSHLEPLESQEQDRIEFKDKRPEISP
In short: as §1

[16] = molecular target: T11, ETV3 (Homo sapiens, UniProt P41162-2 1-143); conditions: protein: recombinant; tags: N-terminal GST; dsDNA, one strand shown
T11 sequence: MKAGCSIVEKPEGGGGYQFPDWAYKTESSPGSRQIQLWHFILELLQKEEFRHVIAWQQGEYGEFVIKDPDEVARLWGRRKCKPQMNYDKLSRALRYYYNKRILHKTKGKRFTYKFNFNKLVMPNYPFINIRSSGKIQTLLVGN
In short: as §1

| Sequence | binding signal [1] | binding signal [2] | binding signal [3] | binding signal [4] | binding signal [5] | binding signal [6] | binding signal [7] | binding signal [8] | binding signal [9] | binding signal [10] | binding signal [11] | binding signal [12] | binding signal [13] | binding signal [14] | binding signal [15] | binding signal [16] |
| --- | --- | --- | --- | --- | --- | --- | --- | --- | --- | --- | --- | --- | --- | --- | --- | --- |
| AGACCT | 1.04 fold enrichment (6-mer frequency, TF over GST control) | 1.04 fold enrichment (6-mer frequency, TF over GST control) | 1.02 fold enrichment (6-mer frequency, TF over GST control) | 1.12 fold enrichment (6-mer frequency, TF over GST control) | 1.07 fold enrichment (6-mer frequency, TF over GST control) | 1.2 fold enrichment (6-mer frequency, TF over GST control) | 1.08 fold enrichment (6-mer frequency, TF over GST control) | 1.04 fold enrichment (6-mer frequency, TF over GST control) | 1.07 fold enrichment (6-mer frequency, TF over GST control) | 1.01 fold enrichment (6-mer frequency, TF over GST control) | 1.05 fold enrichment (6-mer frequency, TF over GST control) | 1.11 fold enrichment (6-mer frequency, TF over GST control) |  |  |  |  |
| ACATCG | 1.01 fold enrichment (6-mer frequency, TF over GST control) | 1.04 fold enrichment (6-mer frequency, TF over GST control) | 1.01 fold enrichment (6-mer frequency, TF over GST control) | 1.09 fold enrichment (6-mer frequency, TF over GST control) | 1.13 fold enrichment (6-mer frequency, TF over GST control) |  | 1.04 fold enrichment (6-mer frequency, TF over GST control) |  | 1.18 fold enrichment (6-mer frequency, TF over GST control) | 1.02 fold enrichment (6-mer frequency, TF over GST control) | 1.01 fold enrichment (6-mer frequency, TF over GST control) | 1.04 fold enrichment (6-mer frequency, TF over GST control) | 1.11 fold enrichment (6-mer frequency, TF over GST control) | 1.08 fold enrichment (6-mer frequency, TF over GST control) | 1.07 fold enrichment (6-mer frequency, TF over GST control) | 1.08 fold enrichment (6-mer frequency, TF over GST control) |
| GAATTG | 1.11 fold enrichment (6-mer frequency, TF over GST control) | 1.18 fold enrichment (6-mer frequency, TF over GST control) | 1.06 fold enrichment (6-mer frequency, TF over GST control) | 1.11 fold enrichment (6-mer frequency, TF over GST control) | 1.04 fold enrichment (6-mer frequency, TF over GST control) |  | 1.17 fold enrichment (6-mer frequency, TF over GST control) | 1.15 fold enrichment (6-mer frequency, TF over GST control) | 1.07 fold enrichment (6-mer frequency, TF over GST control) | 1.13 fold enrichment (6-mer frequency, TF over GST control) | 1.13 fold enrichment (6-mer frequency, TF over GST control) | 1.06 fold enrichment (6-mer frequency, TF over GST control) | 1.1 fold enrichment (6-mer frequency, TF over GST control) | 1.14 fold enrichment (6-mer frequency, TF over GST control) | 1.22 fold enrichment (6-mer frequency, TF over GST control) | 1.03 fold enrichment (6-mer frequency, TF over GST control) |
